Test results from PubChem BioAssay AID488975 (Johns Hopkins Ion Channel Center, 2010).
The campaign covered roughly 310,000 compounds. About 2,600 (0.84%) were called active.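 How the source made its calls: active means B-score over 3 SD under the library average, and starting fluorescence ratio not unusually high; inactive means the rest.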 The full list was thinned out, with actives kept by preference.

target: High affinity choline transporter 1 (Homo sapiens) (UniProt Q9GZV3); experiment: inhibitors of human choline transporter CHT (AID 488975); settings: CHT-expressing cells, membrane potential dye, choline response, at 10 µM; hits give low values;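 on B-score: choline stimulus applied at its EC90 after an EC20 pre-addition; B-score computed on integrated fluorescence ratio after choline addition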
Sequence (Q9GZV3 whole entry, looked up): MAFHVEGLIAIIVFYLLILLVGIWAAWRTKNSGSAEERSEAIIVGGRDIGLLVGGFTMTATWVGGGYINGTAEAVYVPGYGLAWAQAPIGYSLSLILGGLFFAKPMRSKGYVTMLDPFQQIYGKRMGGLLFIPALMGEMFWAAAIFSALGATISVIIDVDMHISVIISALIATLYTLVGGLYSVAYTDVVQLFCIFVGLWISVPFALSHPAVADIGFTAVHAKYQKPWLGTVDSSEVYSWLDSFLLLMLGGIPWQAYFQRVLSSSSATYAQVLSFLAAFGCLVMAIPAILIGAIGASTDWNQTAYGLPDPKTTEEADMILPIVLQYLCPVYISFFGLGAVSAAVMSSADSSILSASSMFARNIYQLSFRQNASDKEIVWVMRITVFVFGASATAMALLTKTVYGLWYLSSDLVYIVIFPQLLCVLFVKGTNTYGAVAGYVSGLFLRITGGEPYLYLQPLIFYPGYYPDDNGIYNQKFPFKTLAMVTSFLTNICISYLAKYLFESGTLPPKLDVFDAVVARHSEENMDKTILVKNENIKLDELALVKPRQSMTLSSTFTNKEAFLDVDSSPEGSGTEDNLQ

B-score, inactive:
COc1ccc(S(=O)(=O)NCc2cccnc2)cc1NC(=O)c1ccc(C)cc1
CCOc1ccc(C(=O)Nc2ccc(S(=O)(=O)Nc3cc(C)on3)cc2)cc1
CC1(C)CC(=O)c2ccc(O)cc2O1
CCN(CC)CCn1c2c(c(SCC(=O)Nc3ccc(C(C)C)cc3)nc1=O)CCC2
O=C(Nc1ncccc1O)c1ccc(S(=O)(=O)N2CCCCCC2)cc1
O=S(=O)(c1cccc(-c2nnc3n2CCCCC3)c1)N1CCOCC1
C/C(=N\NC(=S)NCc1ccccc1)c1ccc(Cl)cc1
O=C(N/N=C/c1cc(Cl)cc([N+](=O)[O-])c1O)C(O)(c1ccccc1)c1ccccc1
O=C(c1ccncc1)N1CCN(S(=O)(=O)c2cc(C(F)(F)F)cc(C(F)(F)F)c2)CC1
Cc1cc(=O)[nH]c(SCc2cc(Cl)ccc2OC(F)F)n1
CCCNC(=O)CCn1cc(-c2ccc(OC)cc2)nc1CCN
CCN(C(=O)CSc1nnnn1-c1ccccc1OC)C1CCS(=O)(=O)C1 (centres undefined)
Cc1ccc(C)c(OCCC(=O)OCC(=O)NC(=O)NCc2ccccc2)c1
CN(C)C1=NC[C@H](Cc2ccccc2)N1CCc1ccc(F)cc1
O=C(NNC(=O)c1ccc(Cl)cc1Cl)c1cccs1
Cc1cc(NS(=O)(=O)c2ccc(NC(=O)c3cccc(OC(F)F)c3)cc2)nc(C)n1
O=C(CNC(=O)c1ccccc1Br)NCCSc1ccc(Br)cc1
Cc1cc(C)n(-c2cc(Oc3ccccc3)ncn2)n1
O=C(COc1ccc(Cl)cc1)N1CCN(c2cccc(C(F)(F)F)c2)CC1
Cc1ccc(CNC(=O)c2cc(-c3ccccc3C)n(CC3CC(c4cccc([N+](=O)[O-])c4)=NO3)n2)cc1 (centres undefined)
O=C(COC(=O)c1cc(S(=O)(=O)N2CCCCC2)ccc1Cl)NCc1ccco1
CCOC(=O)c1cc2occc2n1CC(=O)N1CCN(C(=O)c2ccco2)CC1
CCN(CC(=O)Nc1cc(Cl)ccc1C)C(=O)CSCc1ccc(C)cc1
O=C(NCCCn1ccnc1)c1ccccc1F
COc1ccc(C(=O)Nc2ccc(S(=O)(=O)Nc3onc(C)c3C)cc2)cc1OC
O=C(Nc1ccc2ccccc2c1)/C(=C/c1cccc(Br)c1)NC(=O)c1ccco1
O=C(NC1CCCCC1)c1ccc(-c2ccc(Cl)cc2)o1
COc1ccc(S(=O)(=O)N2CCOC23CCN(S(=O)(=O)c2ccc([N+](=O)[O-])cc2)CC3)cc1
CC(=O)Nc1ccc(NC(=O)CSC2=NS(=O)(=O)c3ccccc3N2)cc1
COc1ccc(C(C#N)(CC(=O)O)c2cnccn2)cc1OC (centres undefined)
COc1ccc(Cc2nnc(SCC(=O)N(c3ccccc3)C(C)C)n(N)c2=O)cc1
Cc1ccc([N+](=O)[O-])cc1S(=O)(=O)N1CCCN(C)CC1
Cc1ccccc1Nc1c([N+](=O)[O-])ccc2nonc12
CC(C)C(=O)Nc1cccc(NC(=S)NC(=O)C(c2ccccc2)c2ccccc2)c1
O=C(Nc1cccc2cccnc12)c1cccc(N2C(=O)CCC2=O)c1
CCc1ccc(C(=O)NNC(=O)C2CCN(c3ncnc4sc(C)c(C)c34)CC2)cc1
COCCn1c(CN(Cc2ccccc2)Cc2ccccc2)nc2c1c(=O)n(C)c(=O)n2C
CN(C(=O)CN1C(=O)/C(=C/c2ccc(Cl)cc2)SC1=S)C1CCS(=O)(=O)C1 (centres undefined)
COc1ccc(C(=O)N[C@H](C(=O)NCc2ccccc2)C(C)C)cc1
Cc1nc2sc3c(c2c(=O)n1NC(=O)CCl)CCCC3
CCC(C)NC(=O)c1ccc(N2CCC3(CC2)OCCO3)c([N+](=O)[O-])c1 (centres undefined)
CCN1C(=O)[C@H]2[C@@H](c3ccc(-c4ccc(F)cc4)cc3)N[C@@](Cc3ccccc3)(C(=O)OC)[C@H]2C1=O
O=C(CN1CCN(c2ccc(O)cc2)CC1)Nc1cc(S(=O)(=O)N2CCOCC2)ccc1Cl
O=C(Nc1ccccc1)c1ccco1
CCCCCCSc1ccc([C@@H]2[C@@H]3C(=O)N(CC)C(=O)[C@@H]3[C@]3(C(=O)OC)CCCCN23)cc1OC
COc1ccc(/C=C2\SC(=S)N(CC(=O)NNC(=O)c3ccncc3)C2=O)cc1
Cc1occc1C(=O)N/N=C/c1ccc(-c2cccc([N+](=O)[O-])c2)o1
N=c1oc2ccccc2cc1C(=O)NCc1ccccc1
Fc1ccccc1COc1cccc2cccnc12
O=C(/C=C/c1ccc(F)cc1)Nc1cccc(S(=O)(=O)Nc2cccc(C(F)(F)F)c2)c1

B-score, active:
CCOC(=O)N1CCN(C(=O)C2CCN(c3ncnc4c3sc3cccc(F)c34)CC2)CC1 -5.37
COc1ccc(/C=C2/SC(=O)N(CCCCCC(=O)Nc3ccccc3C(=O)O)C2=S)cc1 -9.31
O=C(Cn1nc(C(F)(F)F)c2c1CCC2)NCc1ccc(F)cc1 -6.14
COc1ccc(C(=O)NC(Cc2ccc(OC(=O)c3ccc(OC)cc3)cc2)C(=O)O)cc1 (centres undefined) -5.4
Cc1cc(C(=O)OCC(=O)NCc2ccco2)c(C)n1-c1ccccc1 -10
C/C(=N\NC(N)=S)c1cccnc1 -9.98
O=C(O)c1ccc(N/N=C/c2cn(-c3ccccc3)nc2-c2cccs2)cc1 -5.81
Cc1cc(NS(=O)(=O)c2ccc(NC(=O)C(C)Oc3cccc(C)c3C)cc2)nc(C)n1 (centres undefined) -9.11
O=C(/C=C/c1cn(-c2ccccc2)nc1-c1ccc2c(c1)OCCO2)NCCCN1CCOCC1 -5.76
COc1ccc(-n2nnnc2CNC(=O)c2ccc3ccccc3c2)cc1 -5.47
CC(C)CCn1c(CN(C)Cc2ccccc2)nc2c1c(=O)n(C)c(=O)n2C -5.25
Cc1ccc(C(=O)N/C(=C/C=C/c2ccccc2)C(=O)NCc2ccco2)cc1 -7.21
Cc1ccc(S(=O)(=O)/N=C(/NC(=S)Nc2c(C)n(C)n(-c3ccccc3)c2=O)c2ccccc2)cc1 -6.35
CN(C)c1ccc(Nc2c3c4c(cccc4n(C)c2=O)C(=O)c2ccccc2-3)cc1 -9.73
